Measured values taken from article PMC11062922 (Nature Chemical Biology, 2023).
Like-named read-outs stand apart in the source and are kept apart here.

System: AAK1
Conditions: read-out: apparent Kd, n = 1

Q: For Lestaurtinib, which potency estimated from few doses (compound concentrations:100 nM and 1000 nM (sheet 'Lestaurtinib' of Supplementary Table 1),run:Lestaurtinib_02339_R2,Plate:MR001) is on record?
A: Its potency estimated from few doses is 85.5 nM.

Q: What about the potency estimated from few doses (compound concentrations:100 nM and 1000 nM (sheet 'Lestaurtinib' of Supplementary Table 1),run:Lestaurtinib_02339_R3,Plate:MR001) of the same substance?
A: Its potency estimated from few doses is 53.3 nM.

Q: What about the potency estimated from few doses (compound concentrations:100 nM and 1000 nM (sheet 'Lestaurtinib' of Supplementary Table 1),run:Lestaurtinib_02364_R3,Plate:MR002) of the same substance?
A: Its potency estimated from few doses is 69.8 nM.

Q: What about the potency estimated from few doses (compound concentrations:100 nM and 1000 nM (sheet 'Lestaurtinib' of Supplementary Table 1),run:Lestaurtinib_02367_R1,Plate:MR003) of the same substance?
A: The potency estimated from few doses was 65.4 nM.

Q: And the potency estimated from few doses (compound concentrations:100 nM and 1000 nM (sheet 'Lestaurtinib' of Supplementary Table 1),run:Lestaurtinib_02367_R2,Plate:MR003)?
A: Its potency estimated from few doses is 78.3 nM.

Q: What about the potency estimated from few doses (compound concentrations:100 nM and 1000 nM (sheet 'Lestaurtinib' of Supplementary Table 1),run:Lestaurtinib_02367_R3,Plate:MR003) of the same substance?
A: Its potency estimated from few doses is 77.2 nM.

Q: What about the potency estimated from few doses (compound concentrations:100 nM and 1000 nM (sheet 'Lestaurtinib' of Supplementary Table 1),run:Lestaurtinib_02381_R1,Plate:MR004) of the same substance?
A: Its potency estimated from few doses is 66.8 nM.

Q: And the potency estimated from few doses (compound concentrations:100 nM and 1000 nM (sheet 'Lestaurtinib' of Supplementary Table 1),run:Lestaurtinib_02381_R3,Plate:MR004)?
A: The potency estimated from few doses was 45.5 nM.

Q: What about the potency estimated from few doses (compound concentrations:100 nM and 1000 nM (sheet 'Lestaurtinib' of Supplementary Table 1),run:Lestaurtinib_02407_R1,Plate:MR005) of the same substance?
A: The potency estimated from few doses was 63.9 nM.

Q: What about the potency estimated from few doses (compound concentrations:100 nM and 1000 nM (sheet 'Lestaurtinib' of Supplementary Table 1),run:Lestaurtinib_02407_R2,Plate:MR005) of the same substance?
A: The potency estimated from few doses was 53.3 nM.

Q: And the potency estimated from few doses (compound concentrations:100 nM and 1000 nM (sheet 'Lestaurtinib' of Supplementary Table 1),run:Lestaurtinib_02407_R3,Plate:MR005)?
A: The potency estimated from few doses was 73.1 nM.

Q: What about the potency estimated from few doses (compound concentrations:100 nM and 1000 nM (sheet 'Lestaurtinib' of Supplementary Table 1),run:Lestaurtinib_02422_R2,Plate:MR006) of the same substance?
A: The potency estimated from few doses was 18.9 nM.

Q: What about the potency estimated from few doses (compound concentrations:100 nM and 1000 nM (sheet 'Lestaurtinib' of Supplementary Table 1),run:Lestaurtinib_02422_R3,Plate:MR006) of the same substance?
A: The potency estimated from few doses was 72.2 nM.

Q: What about the potency estimated from few doses (compound concentrations:100 nM and 1000 nM (sheet 'Lestaurtinib' of Supplementary Table 1),run:Lestaurtinib_02437_R2,Plate:MR007) of the same substance?
A: Its potency estimated from few doses is 69.6 nM.

Q: What about the potency estimated from few doses (compound concentrations:100 nM and 1000 nM (sheet 'Lestaurtinib' of Supplementary Table 1),run:Lestaurtinib_02438_R1,Plate:MR008) of the same substance?
A: The potency estimated from few doses was 74.4 nM.

Q: What about the potency estimated from few doses (compound concentrations:100 nM and 1000 nM (sheet 'Lestaurtinib' of Supplementary Table 1),run:Lestaurtinib_02438_R2,Plate:MR008) of the same substance?
A: The potency estimated from few doses was 72.4 nM.

Q: What about the potency estimated from few doses (compound concentrations:100 nM and 1000 nM (sheet 'Lestaurtinib' of Supplementary Table 1),run:Lestaurtinib_02443_R1,Plate:MR009) of the same substance?
A: Its potency estimated from few doses is 59.8 nM.

Q: What about the potency estimated from few doses (compound concentrations:100 nM and 1000 nM (sheet 'Lestaurtinib' of Supplementary Table 1),run:Lestaurtinib_02443_R2,Plate:MR009) of the same substance?
A: The potency estimated from few doses was 72.4 nM.

Q: And the potency estimated from few doses (compound concentrations:100 nM and 1000 nM (sheet 'Lestaurtinib' of Supplementary Table 1),run:Lestaurtinib_02473_R1,Plate:MR010)?
A: Its potency estimated from few doses is 56.2 nM.

Q: What about the potency estimated from few doses (compound concentrations:100 nM and 1000 nM (sheet 'Lestaurtinib' of Supplementary Table 1),run:Lestaurtinib_02473_R3,Plate:MR010) of the same substance?
A: Its potency estimated from few doses is 40.1 nM.

Q: And the potency estimated from few doses (compound concentrations:100 nM and 1000 nM (sheet 'Lestaurtinib' of Supplementary Table 1),run:Lestaurtinib_02482_R1,Plate:MR011)?
A: Its potency estimated from few doses is 62.4 nM.

Q: And the potency estimated from few doses (compound concentrations:100 nM and 1000 nM (sheet 'Lestaurtinib' of Supplementary Table 1),run:Lestaurtinib_02482_R2,Plate:MR011)?
A: The potency estimated from few doses was 81.9 nM.

Q: And the potency estimated from few doses (compound concentrations:100 nM and 1000 nM (sheet 'Lestaurtinib' of Supplementary Table 1),run:Lestaurtinib_02482_R3,Plate:MR011)?
A: The potency estimated from few doses was 69.5 nM.

Q: And the potency estimated from few doses (compound concentrations:100 nM and 1000 nM (sheet 'Lestaurtinib' of Supplementary Table 1),run:Lestaurtinib_02487_R1,Plate:MR012)?
A: Its potency estimated from few doses is 45.5 nM.

Q: And the potency estimated from few doses (compound concentrations:100 nM and 1000 nM (sheet 'Lestaurtinib' of Supplementary Table 1),run:Lestaurtinib_02487_R2,Plate:MR012)?
A: Its potency estimated from few doses is 64.8 nM.

Q: What about the potency estimated from few doses (compound concentrations:100 nM and 1000 nM (sheet 'Lestaurtinib' of Supplementary Table 1),run:Lestaurtinib_02487_R3,Plate:MR012) of the same substance?
A: The potency estimated from few doses was 70.8 nM.

Q: And the potency estimated from few doses (compound concentrations:100 nM and 1000 nM (sheet 'Lestaurtinib' of Supplementary Table 1),run:Lestaurtinib_02496_R1,Plate:MR013)?
A: The potency estimated from few doses was 93.7 nM.

Q: And the potency estimated from few doses (compound concentrations:100 nM and 1000 nM (sheet 'Lestaurtinib' of Supplementary Table 1),run:Lestaurtinib_02496_R2,Plate:MR013)?
A: Its potency estimated from few doses is 80.9 nM.

Q: And the potency estimated from few doses (compound concentrations:100 nM and 1000 nM (sheet 'Lestaurtinib' of Supplementary Table 1),run:Lestaurtinib_02566_R1,Plate:MR014)?
A: The potency estimated from few doses was 85.4 nM.

Q: What about the potency estimated from few doses (compound concentrations:100 nM and 1000 nM (sheet 'Lestaurtinib' of Supplementary Table 1),run:Lestaurtinib_02566_R2,Plate:MR014) of the same substance?
A: The potency estimated from few doses was 74.9 nM.

Q: What about the potency estimated from few doses (compound concentrations:100 nM and 1000 nM (sheet 'Lestaurtinib' of Supplementary Table 1),run:Lestaurtinib_02572_R1,Plate:MR015) of the same substance?
A: The potency estimated from few doses was 46 nM.

Q: And the potency estimated from few doses (compound concentrations:100 nM and 1000 nM (sheet 'Lestaurtinib' of Supplementary Table 1),run:Lestaurtinib_02572_R2,Plate:MR015)?
A: The potency estimated from few doses was 79.8 nM.

Q: And the potency estimated from few doses (compound concentrations:100 nM and 1000 nM (sheet 'Lestaurtinib' of Supplementary Table 1),run:Lestaurtinib_02572_R3,Plate:MR015)?
A: Its potency estimated from few doses is 95.8 nM.

Q: What about the potency estimated from few doses (compound concentrations:100 nM and 1000 nM (sheet 'Lestaurtinib' of Supplementary Table 1),run:Lestaurtinib_02577_R1,Plate:MR016) of the same substance?
A: The potency estimated from few doses was 58.2 nM.

Q: And the potency estimated from few doses (compound concentrations:100 nM and 1000 nM (sheet 'Lestaurtinib' of Supplementary Table 1),run:Lestaurtinib_02577_R2,Plate:MR016)?
A: Its potency estimated from few doses is 52.8 nM.

Q: And the potency estimated from few doses (compound concentrations:100 nM and 1000 nM (sheet 'Lestaurtinib' of Supplementary Table 1),run:Lestaurtinib_02577_R3,Plate:MR016)?
A: The potency estimated from few doses was 59.6 nM.

Q: What about the potency estimated from few doses (compound concentrations:100 nM and 1000 nM (sheet 'Lestaurtinib' of Supplementary Table 1),run:Lestaurtinib_02584_R1,Plate:MR017) of the same substance?
A: Its potency estimated from few doses is 83.9 nM.

Q: What about the potency estimated from few doses (compound concentrations:100 nM and 1000 nM (sheet 'Lestaurtinib' of Supplementary Table 1),run:Lestaurtinib_02584_R2,Plate:MR017) of the same substance?
A: Its potency estimated from few doses is 61 nM.

Q: What about the potency estimated from few doses (compound concentrations:100 nM and 1000 nM (sheet 'Lestaurtinib' of Supplementary Table 1),run:Lestaurtinib_02584_R3,Plate:MR017) of the same substance?
A: Its potency estimated from few doses is 88.2 nM.

Q: And the potency estimated from few doses (compound concentrations:100 nM and 1000 nM (sheet 'Lestaurtinib' of Supplementary Table 1),run:Lestaurtinib_02601_R1,Plate:MR018)?
A: The potency estimated from few doses was 68.7 nM.

Q: What about the potency estimated from few doses (compound concentrations:100 nM and 1000 nM (sheet 'Lestaurtinib' of Supplementary Table 1),run:Lestaurtinib_02601_R3,Plate:MR018) of the same substance?
A: Its potency estimated from few doses is 47.3 nM.

Q: What about the potency estimated from few doses (compound concentrations:100 nM and 1000 nM (sheet 'Lestaurtinib' of Supplementary Table 1),run:Lestaurtinib_02606_R1,Plate:MR019) of the same substance?
A: Its potency estimated from few doses is 69.9 nM.
